USP10 block: blocks human USP10 ubiquitin-rhodamine cleavage. Q14694. purified USP10, Ub-rhodamine fluorescence, 60 min. inhibition, % at 20 µM. actives 1.1% (n = 47,000). AID 1645856
Target sequence (Q14694 whole entry, looked up): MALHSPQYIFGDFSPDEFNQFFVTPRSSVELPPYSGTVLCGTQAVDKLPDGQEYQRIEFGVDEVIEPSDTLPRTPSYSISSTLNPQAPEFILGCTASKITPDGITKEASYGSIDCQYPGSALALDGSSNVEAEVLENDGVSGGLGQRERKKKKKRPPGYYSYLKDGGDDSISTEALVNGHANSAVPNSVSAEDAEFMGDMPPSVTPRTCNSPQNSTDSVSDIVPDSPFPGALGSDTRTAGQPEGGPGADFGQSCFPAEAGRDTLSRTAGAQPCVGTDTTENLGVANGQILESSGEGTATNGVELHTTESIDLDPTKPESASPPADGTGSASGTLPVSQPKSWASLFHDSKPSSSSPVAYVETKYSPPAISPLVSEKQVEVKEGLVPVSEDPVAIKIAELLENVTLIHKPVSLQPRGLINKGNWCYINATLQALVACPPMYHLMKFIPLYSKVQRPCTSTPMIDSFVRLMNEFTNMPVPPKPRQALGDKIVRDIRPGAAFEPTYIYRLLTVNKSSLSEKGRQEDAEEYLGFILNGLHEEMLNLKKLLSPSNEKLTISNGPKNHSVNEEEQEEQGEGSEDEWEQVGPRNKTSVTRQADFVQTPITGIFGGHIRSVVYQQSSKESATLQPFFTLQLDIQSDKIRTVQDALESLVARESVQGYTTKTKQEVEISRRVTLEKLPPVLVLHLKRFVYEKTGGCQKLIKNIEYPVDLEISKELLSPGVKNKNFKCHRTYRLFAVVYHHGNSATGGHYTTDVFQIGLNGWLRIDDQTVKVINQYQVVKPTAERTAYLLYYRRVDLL
OTUD3 inh: blocks human OTUD3 ubiquitin-rhodamine cleavage | Q5T2D3 | purified OTUD3, Ub-rhodamine fluorescence, 2 h | inhibition, % at 25 µM | actives 0.7% (n = 47,000) | AID 1645858
USP8 inh: human USP8 deubiquitinase inhibition. actives 4.2% (n = 47,000). purified USP8, Ub-rhodamine cleavage fluorescence, 30 min. P40818. AID 1645853. inhibition, % at 20 µM
USP28 block: blocks human USP28 ubiquitin-rhodamine cleavage | Q96RU2 | purified USP28, Ub-rhodamine cleavage fluorescence, 30 min | inhibition, % at 25 µM | actives 3% (n = 47,000) | AID 1645857
USP30 inh: human USP30 deubiquitinase inhibition | purified USP30, Ub-rhodamine cleavage fluorescence | inhibition, % at 25 µM | actives 5.3% (n = 47,000) | AID 1645860
USP17 block: human USP17-like deubiquitinase inhibition | A8MUK1 | purified USP17, Ub-rhodamine cleavage fluorescence, 3 h | actives 6.5% (n = 47,000) | inhibition, % at 50 µM
The depositor's hits bear a star; x = no result given. The list is not random: actives were taken first. Their share in the collection is about 13%. No stated cut-off is given here; in the data, active means inhibition above about 30%; inactive means the rest.

SMILES	USP10 block	OTUD3 inh	USP8 inh	USP28 block	USP30 inh	USP17 block
O=C(NC(Cc1ccccc1)c1nnc(N2CCCCCC2)o1)C1CCC1 (centres undefined)	0	16	18	11	18	11
COc1cccc(C2c3[nH]c4ccccc4c3C[C@@H]3C(=O)N(CCCN4CCOCC4)CC(=O)N23)c1OC (some centres undefined)	0	-17	1	-23	-60	-11
COc1cc2c(=O)n(CCC(=O)NC3CCCC3)c(=O)n(CC(=O)Nc3ccc(C)c(F)c3)c2cc1OC	11	9	2	2	34*	-4
CCc1noc(-c2ccc(-n3cnc(C(=O)NC4CCCC4)c3)nc2)n1	3	0	15	6	11	6
Cc1ccc2c(c1)c(=O)cc(C(F)(F)F)n2C[C@H]1CCCN1C(=O)C1CC1	-4	5	0	14	41*	-2
Fc1cc(F)c2[nH]cc(-c3nnnn3-c3ccc4ccccc4c3)c2c1	31*	13	55*	45*	71*	x
Cn1c(SCC(=O)N2CCCCC2)nnc1-c1ccc2c(c1)OCCO2	1	12	18	6	25	14
Cc1c(C)n(-c2ccccc2)c2ncn(CC(=O)NCCCc3ccccc3)c(=O)c12	3	-1	11	-2	-1	70*
COc1ccc(-c2c3c4n(c(-c5ccccc5)cn4c2C(=O)NC2CCCCC2)CCCC3)cc1	-2	-18	-10	-7	-96	-17
COc1ccc(CNC(=O)c2ccc(CNS(=O)(=O)c3ccc(NC(C)=O)cc3)cc2)cc1	5	8	19	13	37*	41*
COc1cc(NC(=O)CCc2nnc3ccc(N4CCCC4)nn23)cc(OC)c1	-2	-4	-1	-7	5	-2
O=C(Cc1ccc([N+](=O)[O-])cc1)Nc1ccc(N2CCCCC2)cc1	3	-4	-75	-9	-17	-26
N#Cc1cccc(NC(=O)c2[nH]nc3c2COc2ccccc2-3)c1	41*	-9	72*	-15	-76	-23
Cc1ccc(S(=O)(=O)c2nnn3c2nc(Nc2cccc(C)c2C)c2ccccc23)cc1	13	4	67*	4	30	22
O=C(Cn1cc(C(=O)c2ccc(Cl)cc2)c(=O)c2cc(F)ccc21)Nc1ccc(F)c(F)c1	-5	-43	0	-39	-86	-2
CCc1ccc2[nH]c3c(c(=O)c2c1)CN(CC(=O)NCc1ccc2c(c1)OCO2)CC3	0	-8	21	19	24	70*
COc1cccc(Nc2nc3c(S(=O)(=O)c4ccccc4)nnn3c3ccccc23)c1	20	4	38*	x	x	85*
COc1ccccc1CCNC(=O)c1cccc(N2C(=O)CCS2(=O)=O)c1	-1	14	23	20	13	4
COc1ccc(NC(=O)c2nnc(C(=O)NCCN3CCCCCC3)s2)cc1	10	34*	-6	30	52*	46*
CCN1C[C@H]2CCN(Cc3cccnc3)CC[C@H]2S1(=O)=O	-7	-14	-16	-21	-60	-13
OC(c1ccccc1)(c1ccccc1)C1CCN(Cc2ccccc2F)CC1	2	4	6	10	27	11
CCn1c(SCC(=O)N2CCc3ccccc32)nnc1-c1ccc(C)c(Cl)c1	-3	8	-2	8	21	33*
Cc1cc(-n2cnnn2)cc(C)c1S(=O)(=O)NC1CCCCC1	0	13	13	15	24	9
CCOC(=O)c1noc2ncn(Cc3nc(-c4cccc(C)c4)oc3C)c(=O)c12	2	5	-12	4	2	0
C[C@@H]1CC[C@H]2C(CN3CCN(Cc4ccc5c(c4)OCO5)CC3)C(=O)O[C@]23[C@H]1CC[C@@]1(C)O[C@@H]31 (some centres undefined)	-3	-5	-53	-10	-25	-17
SMILES	USP10 block	OTUD3 inh	USP8 inh	USP28 block	USP30 inh	USP17 block
Cc1cc2c3c([nH]c2cc1S(=O)(=O)N1CCC(C)CC1)CCCC3=O	-2	-10	8	-9	-46	-25
CCc1ccccc1OCCOCCN1CCN(C)CC1	-1	-5	2	-2	-17	-34
O=C(NCCc1ccc(F)cc1)c1cccc(N2C(=O)CCS2(=O)=O)c1	4	9	18	18	37*	18
CCOc1ccc2c(c1)c(=O)c(C(=O)c1ccccc1)cn2CC(=O)Nc1ccccc1	29	-5	43*	-3	-22	60*
CCc1ccccc1N(CC(=O)NCc1ccncc1)S(C)(=O)=O	0	5	4	11	18	14
Cc1cc(Cl)ccc1NC(=O)CCS(=O)(=O)c1ccc2c(c1)OCC(=O)N2	4	7	1	-9	-8	34*
CCOc1ccccc1NC(=O)C(=O)c1cn(CC(=O)N2CCCCC2)c2ccccc12	1	0	-8	0	40*	7
COc1ccc(NC(=O)c2sc3nc(-c4cccc([N+](=O)[O-])c4)cn3c2C)cc1OC	4	-1	2	-8	6	44*
COc1ccc(-n2ccc(=O)c(-c3nc(-c4ccc(F)cc4)no3)n2)cc1	4	14	85*	2	35*	31*
O=C(CN1CCC(S(=O)(=O)c2ccc(-c3cccs3)cc2)CC1)c1ccc(F)cc1	-7	-27	-9	-23	-145	-3
COc1cc2c(c(OC)c1OC)-c1ccc(N3CCN(c4ccc(F)cc4)CC3)c(=O)cc1[C@@H](NC(C)=O)CC2	-6	-2	0	0	-16	-11
Cc1ccccc1NC(=O)CN1CCCN(Cc2ccccc2F)S1(=O)=O	-1	3	-3	-7	-14	0
O=C(OCCNc1ccccc1)c1ccc(C23CC4CC(CC(C4)C2)C3)o1	7	14	9	10	26	14
O=C(Nc1c2c(nn1-c1ccc([N+](=O)[O-])cc1)CSC2)c1c(F)cccc1F	34*	20	0	5	27	27
Cc1ccc(S(=O)(=O)N2C(=O)CCC2C(=O)Nc2ccccc2C)cc1 (centres undefined)	1	0	-33	-4	-11	0
CCOc1ccc2ncc(S(=O)(=O)c3ccccc3)c(Nc3ccc(Cl)cc3)c2c1	10	12	22	13	28	10
Cc1ccc(NC(=O)Cn2cc(-c3nc(C4CC4)no3)ccc2=O)cc1C	16	10	11	1	-24	18
O=C(c1cscn1)N1CCC2(CN(Cc3ccc(C(F)(F)F)cc3)C2)C1	-1	-3	-222	0	12	-6
O=C(NCCc1ccccc1F)c1cn2cc(Cl)ccc2n1	3	9	24	18	61*	28
CCOc1c(Br)cnn(-c2ccc(F)cc2)c1=O	3	18	12	4	26	2

Bioassay records deposited in PubChem BioAssay by Buhrlage Lab, Dana-Farber Cancer Institute and Novartis Institutes for BioMedical Research (Cambridge, Mass).
